In PubChem BioAssay AID1159580 (chemical genetic matrix, 2015):
About 2,000 (36%) of roughly 5,500 compounds were called active. Not shown: some 18% with an inconclusive outcome. Cut-off read from the data, not from the text of the source: active = normalized growth mostly below about 0.91 (no sharp cut-off); inconclusive = no clear call, values can overlap the other calls; inactive = mostly above about 0.92. The list shows a part of the results.

Assay: chemical genetic growth profiling, strain panel (AID 1159580);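 note: tested at 20 µM; growth read once vehicle control cultures reached saturation at 30 °C; 1 = growth at the plate median or of vehicle wells; lower values mean less growth of the strain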
Details: growth OD

Measured: normalized growth

CC[C@H]1OC(=O)[C@H](C)[C@@H](O[C@H]2C[C@@](C)(OC)[C@@H](O)[C@H](C)O2)[C@H](C)[C@@H](O[C@@H]2O[C@H](C)C[C@H](N(C)C)[C@H]2O)[C@](C)(O)C[C@@H](C)[C@@H]2N[C@@H](COCCOC)O[C@H]([C@H]2C)[C@]1(C)O
inactive: S. cerevisiae deletion strains, locus YJR075W, strain HOC1, active compounds read low 1.05 | S. cerevisiae deletion strains, locus YKL009W, strain mrt4, active compounds read low 1.03 | S. cerevisiae deletion strains, locus YKL068W, active compounds read low 1 | S. cerevisiae deletion strains, locus YKL085W, strain MDH1 (second series), active compounds read low 0.976 | S. cerevisiae deletion strains, locus YKL085W, strain MDH1, active compounds read low 0.976 | S. cerevisiae deletion strains, locus YKL160W, strain elf1, active compounds read low 1 | S. cerevisiae deletion strains, locus YKR001C, strain vps1, active compounds read low 1.01 | S. cerevisiae deletion strains, locus YKR026C, strain gcn3, active compounds read low 0.987 | S. cerevisiae deletion strains, locus YKR091W, strain srl3, active compounds read low 0.997 | S. cerevisiae deletion strains, locus YLL001W, strain dnm1, active compounds read low 0.991 | S. cerevisiae deletion strains, locus YLL026W, active compounds read low 0.984 | S. cerevisiae deletion strains, locus YLL041C, strain sdh2, active compounds read low 0.986 | S. cerevisiae deletion strains, locus YLR027C, strain aat2, active compounds read low 0.991 | S. cerevisiae deletion strains, locus YLR039C, strain RIC1, active compounds read low 0.982 | S. cerevisiae deletion strains, locus YLR058C, strain SHM2, active compounds read low 1.02 | S. cerevisiae deletion strains, locus YLR102C, strain apc9, active compounds read low 1.01 | S. cerevisiae deletion strains, locus YLR113W, strain HOG1, active compounds read low 1.04 | S. cerevisiae deletion strains, locus YLR221C, strain rsa3, active compounds read low 0.993 | S. cerevisiae deletion strains, locus YLR258W, strain gsy2, active compounds read low 1 | S. cerevisiae deletion strains, locus YLR262C, strain YPT6 (second series), active compounds read low 0.985 | S. cerevisiae deletion strains, locus YLR262C, strain YPT6, active compounds read low 1.01 | S. cerevisiae deletion strains, locus YLR268W, strain sec22, active compounds read low 0.999 | S. cerevisiae deletion strains, locus YLR320W, strain mms22, active compounds read low 0.991 | S. cerevisiae deletion strains, locus YLR330W, strain CHS5, active compounds read low 1.01 | S. cerevisiae deletion strains, locus YLR342W, strain FKS1 (second series), active compounds read low 1.02 | S. cerevisiae deletion strains, locus YLR342W, strain FKS1, active compounds read low 0.992 | S. cerevisiae deletion strains, locus YLR357W, strain rsc2, active compounds read low 0.958 | S. cerevisiae deletion strains, locus YLR370C, strain arc18, active compounds read low 0.989 | S. cerevisiae deletion strains, locus YLR371W, strain rom2, active compounds read low 1 | S. cerevisiae deletion strains, locus YLR384C, strain iki3, active compounds read low 0.993 | S. cerevisiae deletion strains, locus YLR418C, strain cdc73, active compounds read low 0.996 | S. cerevisiae deletion strains, locus YML016C, strain PPZ1, active compounds read low 1.01 | S. cerevisiae deletion strains, locus YML032C, strain rad52, active compounds read low 0.999 | S. cerevisiae deletion strains, locus YML120C, strain ndi1, active compounds read low 0.997 | S. cerevisiae deletion strains, locus YML124C, strain tub3, active compounds read low 1 | S. cerevisiae deletion strains, locus YMR058W, strain fet3, active compounds read low 0.997 | S. cerevisiae deletion strains, locus YMR078C, strain ctf18, active compounds read low 1.01 | S. cerevisiae deletion strains, locus YMR125W, strain sto1, active compounds read low 0.992 | S. cerevisiae deletion strains, locus YMR129W, active compounds read low 1 | S. cerevisiae deletion strains, locus YMR205C, strain PFK2, active compounds read low 0.969 | S. cerevisiae deletion strains, locus YMR223W, strain ubp8, active compounds read low 1.02 | S. cerevisiae deletion strains, locus YMR231W, strain pep5, active compounds read low 0.993 | S. cerevisiae deletion strains, locus YMR263W, strain SAP30, active compounds read low 1.03 | S. cerevisiae deletion strains, locus YMR307W, strain GAS1, active compounds read low 0.919 | S. cerevisiae deletion strains, locus YNL067W, strain RPL9B, active compounds read low 1.04 | S. cerevisiae deletion strains, locus YNL071W, strain lat1, active compounds read low 0.999 | S. cerevisiae deletion strains, locus YNL128W, strain TEP1, active compounds read low 1.02 | S. cerevisiae deletion strains, locus YNL183C, strain NPR1, active compounds read low 0.96 | S. cerevisiae deletion strains, locus YNL209W, strain ssb2, active compounds read low 0.988 | S. cerevisiae deletion strains, locus YNL233W, strain BNI4, active compounds read low 1.03 | S. cerevisiae deletion strains, locus YNL248C, strain rpa49, active compounds read low 0.975 | S. cerevisiae deletion strains, locus YNL250W, strain rad50, active compounds read low 1.01 | S. cerevisiae deletion strains, locus YNL271C, strain bni1, active compounds read low 1.01 | S. cerevisiae deletion strains, locus YNL298W, strain CLA4, active compounds read low 1 | S. cerevisiae deletion strains, locus YNL307C, strain MCK1, active compounds read low 1 | S. cerevisiae deletion strains, locus YNL322C, strain KRE1 (second series), active compounds read low 0.995 | S. cerevisiae deletion strains, locus YNR049C, strain mso1, active compounds read low 0.989 | S. cerevisiae deletion strains, locus YNR052C, strain pop2, active compounds read low 1.01 | S. cerevisiae deletion strains, locus YOL006C, strain TOP1, active compounds read low 1.09 | S. cerevisiae deletion strains, locus YOL012C, strain htz1 1.56 | S. cerevisiae deletion strains, locus YOL147C, strain pex11, active compounds read low 1 | S. cerevisiae deletion strains, locus YOR001W, strain rrp6, active compounds read low 0.986 | S. cerevisiae deletion strains, locus YOR061W, strain CKA2, active compounds read low 1.02 | S. cerevisiae deletion strains, locus YOR069W, strain VPS5, active compounds read low 1.01 | S. cerevisiae deletion strains, locus YOR070C, strain gyp1, active compounds read low 0.999 | S. cerevisiae deletion strains, locus YOR080W, strain dia2, active compounds read low 0.995 | S. cerevisiae deletion strains, locus YOR083W, strain WHI5, active compounds read low 0.996 | S. cerevisiae deletion strains, locus YOR106W, strain vam3, active compounds read low 0.999 | S. cerevisiae deletion strains, locus YOR136W, strain idh2, active compounds read low 1 | S. cerevisiae deletion strains, locus YOR144C, strain elg1, active compounds read low 1.01 | S. cerevisiae deletion strains, locus YOR184W, strain ser1, active compounds read low 1 | S. cerevisiae deletion strains, locus YOR231W, strain MKK1, active compounds read low 1.02 | S. cerevisiae deletion strains, locus YOR265W, strain rbl2, active compounds read low 0.996 | S. cerevisiae deletion strains, locus YOR270C, strain vph1, active compounds read low 0.978 | S. cerevisiae deletion strains, locus YOR290C, strain snf2, active compounds read low 0.981 | S. cerevisiae deletion strains, locus YOR316C, strain cot1, active compounds read low 1.01 | S. cerevisiae deletion strains, locus YPL051W, strain arl3, active compounds read low 1.01 | S. cerevisiae deletion strains, locus YPL078C, strain atp4, active compounds read low 0.995 | S. cerevisiae deletion strains, locus YPL106C, strain sse1, active compounds read low 0.978 | S. cerevisiae deletion strains, locus YPL240C, strain hsp82, active compounds read low 0.989 | S. cerevisiae deletion strains, locus YPL256C, strain CLN2, active compounds read low 1.01 | S. cerevisiae deletion strains, locus YPR119W, strain clb2, active compounds read low 1.01 | S. cerevisiae deletion strains, locus YPR141C, strain kar3, active compounds read low 1.01 | S. cerevisiae deletion strains, locus YPR163C, strain tif3, active compounds read low 1.02 | S. cerevisiae deletion strains, locus YPR167C, strain met16, active compounds read low 0.996 | S. cerevisiae deletion strains, strain wtn01, active compounds read low 1 | S. cerevisiae strains, strain wild type, active compounds read low 1.02
